Bcl-xL primary: blocks human Bcl-xL binding to Bim BH3 peptide | Q07817 | GST-Bcl-xL / FITC-Bim BH3 peptide fluorescence polarization | inhibition, % at 10.9 µM | 320,000 tested, 0.7% active;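 active means inhibition above the mean of all tested compounds plus 3 SD, cutoff set per campaign, cut at about 30% in these data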;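 further: inhibitors lower millipolarization by displacing the labeled peptide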
E coli Lon inh: inhibits E. coli Lon protease; 360,000 tested, 0.42% active; inhibition, % at 7.94 µM; AID 602123; purified E. coli Lon protease, fluorescence polarization; in the data active means inhibition above about 13%, passing the limit was not always enough
EBV gp42 inh: blocks Epstein-Barr virus glycoprotein 42 binding; Q1HVG2; Fluorescence polarization binding assay, mP read-out; inhibition, % (tested at 21.74 µM); 220,000 tested, 0.42% active; AID 1085; in the data active means inhibition above about 50%
GLD-1 RNA inh: GLD-1-TGE RNA interaction inhibition (C. elegans); Q17339; purified GLD-1 + fluorescein TGE RNA, fluorescence polarization; inhibition, % at 5.96 µM; 320,000 tested, 0.44% active;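 active means percent inhibition above a per-plate cutoff, the plate mean of test compounds plus 3 SD, cut at about 30% in these data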
MCL1 BIM primary: disrupts human MCL1 binding to BIM-BH3 peptide; Q07820; 320,000 tested, 0.68% active; GST-MCL1 / FITC-Bim-BH3 fluorescence polarization; inhibition, % at 10.9 µM;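 active means inhibition above the mean inhibition of all tested compounds plus 3 SD, set per campaign, cut at about 40% in these data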;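 further: higher means more loss of mP so more displacement of Bim peptide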
MEX-5 binding: C. elegans MEX-5 TCR-2 RNA binding activity; Q9XUB2; MEX-5/FITC-TCR2 RNA binding, fluorescence polarization; active compounds read low; activity score (negative = inhibition of binding), % at 10 µM; 300,000 tested, 0.38% active; AID 1832;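 active means inhibition past about -25% in most replicates, and total fluorescence under double the plate's negative control median, limit read from the data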
Target sequence (Q9XUB2 whole entry, looked up): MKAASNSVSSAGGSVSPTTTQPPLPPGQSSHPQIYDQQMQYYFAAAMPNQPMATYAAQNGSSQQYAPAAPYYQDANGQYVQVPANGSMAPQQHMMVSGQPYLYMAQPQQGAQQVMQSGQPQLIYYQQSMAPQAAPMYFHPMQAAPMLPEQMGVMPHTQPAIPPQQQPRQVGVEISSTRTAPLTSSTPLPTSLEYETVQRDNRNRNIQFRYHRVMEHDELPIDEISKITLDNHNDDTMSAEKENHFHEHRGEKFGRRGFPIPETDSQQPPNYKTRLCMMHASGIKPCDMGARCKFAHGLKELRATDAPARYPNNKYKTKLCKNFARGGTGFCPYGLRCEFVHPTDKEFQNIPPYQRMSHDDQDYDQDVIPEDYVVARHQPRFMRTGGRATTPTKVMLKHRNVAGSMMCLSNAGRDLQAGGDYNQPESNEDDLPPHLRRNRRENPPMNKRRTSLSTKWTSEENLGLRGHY
E coli Lon conf: E. coli Lon inhibition confirmation | purified E. coli Lon, fluorescence polarization | 1,400 tested, 31% active | shares compounds with E coli Lon inh | AID 602230 | inhibition, % at 7.94 µM; in the data active means inhibition above about 16%
Of the large screens only hits and unclear results are named; the others gave an inactive call (follow-up assays come after a bar, where shown). The list is not random: actives were taken first. Their share in the collection is about 1.5%.

FC(F)(F)c1cccc(N2CCC(N=CN3CCCCCC3)=N2)c1	none
CCC(c1nnc(SC(C)C(=O)NC2CC2)n1-c1ccc(OC)cc1)N(C)C (stereo unspecified)	E coli Lon inh 19 (no result: EBV gp42 inh, MEX-5 binding) | E coli Lon conf inactive
Cc1cc(C)cc(C(=O)Nc2ccc(N3CCN(C(=O)c4ccco4)CC3)cc2)c1	none (no result: EBV gp42 inh)
COc1ccccc1-c1ccc2c(c1)C(C)(Cc1ccc(Cl)cc1)C(=O)N2 (stereo unspecified)	none (no result: Bcl-xL primary, EBV gp42 inh, GLD-1 RNA inh, MCL1 BIM primary, MEX-5 binding)
O=C(CSCC(=O)OCn1nnc2ccccc2c1=O)Nc1ccc(Cl)cc1	E coli Lon inh 17 | E coli Lon conf inactive
COc1cc(COCC(O)CN2CCN(CCN3C(=O)c4cccc5cccc(c45)C3=O)CC2)cc(OC)c1OC (stereo unspecified)	E coli Lon inh 18 | E coli Lon conf 17
Cc1cc(C=O)c(O)cc1O	E coli Lon inh 37 (no result: EBV gp42 inh) | E coli Lon conf inactive
COc1ccc(/C=N/NC(=O)CNC(=O)c2ccc3c(c2)OCCO3)c(C(=O)O)c1OC	none (no result: EBV gp42 inh)
CCCCNC(=O)CCn1nc(-c2ccc(C)cc2)c2ccccc2c1=O	none (no result: EBV gp42 inh)
CCOc1ccc(N2C(=O)CC(NCC3CCCO3)C2=O)cc1 (stereo unspecified)	E coli Lon inh 15.8 | E coli Lon conf inactive
COc1cc2[nH]c(=S)nc(NCc3ccccn3)c2cc1OC	E coli Lon inh 26.2 (no result: Bcl-xL primary, GLD-1 RNA inh, MCL1 BIM primary, MEX-5 binding) | E coli Lon conf 56.5
O=C(O)CCCN1C(=O)/C(=C\c2ccco2)SC1=S	none (no result: Bcl-xL primary, GLD-1 RNA inh, MCL1 BIM primary)
O=C(Cn1sc2ccccc2c1=O)NC12CC3CC(CC(C3)C1)C2	E coli Lon inh 16 | E coli Lon conf inactive
CC1(C)CC(NC(=S)Nc2ccc(S(N)(=O)=O)cc2)CC(C)(C)N1	none
O=C1CCCC/C1=C\Nc1ccc(O)cc1	E coli Lon inh 19 | E coli Lon conf inactive
O=C(O)c1ccc(S(=O)(=O)N2CCc3ccccc3C2)cc1	none (no result: EBV gp42 inh)
COc1ccc(CCNC(=O)c2ccc3c(c2)N(Cc2ccc(F)cc2)CCS3)c(OC)c1	E coli Lon inh 18 (no result: EBV gp42 inh) | E coli Lon conf inactive
CCn1c(CCC(=O)N(C)CC(=O)Nc2cccc(F)c2)nc2cc(S(=O)(=O)N(C)C)ccc21	E coli Lon inh 15 (no result: EBV gp42 inh) | E coli Lon conf inactive
COc1cccc(CNC(=O)c2ccc(S(=O)(=O)N3CCOCC3)cc2)c1	none (no result: Bcl-xL primary, EBV gp42 inh, GLD-1 RNA inh, MCL1 BIM primary, MEX-5 binding)
Cc1ccc2c(c1)c1c(n2CC(O)CNC2CCCCC2)CCCC1 (stereo unspecified)	E coli Lon inh 27.8 | E coli Lon conf inactive
O=C(Nc1ccccc1)c1ccc(-c2ccc([N+](=O)[O-])cc2)o1	E coli Lon inh 30 (no result: EBV gp42 inh) | E coli Lon conf inactive
O=C(CN1C(=O)NC2(CCCCC2)C1=O)N1CCN(S(=O)(=O)c2ccc(Cl)s2)CC1	E coli Lon inh 19 (no result: EBV gp42 inh, MEX-5 binding) | E coli Lon conf inactive
COc1ccc(CN2CCNC(=O)C2CC(=O)NCc2csc(C)n2)c(F)c1 (stereo unspecified)	E coli Lon inh 18.6 (no result: EBV gp42 inh) | E coli Lon conf inactive
COc1ccc(N2C(=O)C3CCCN3C2c2ccccc2)cc1 (stereo unspecified)	E coli Lon inh 16.2 | E coli Lon conf inactive
CC(C)=CCC/C(C)=C/CNC(=O)CC1C[C@H](C(=O)N(C(C)C)C(C)C)[C@@]2(C)c3[nH]c4ccccc4c3CCN2C1=O (stereo partly specified)	none (no result: Bcl-xL primary, EBV gp42 inh, MCL1 BIM primary, MEX-5 binding)
CC1(C)CC(=O)C2=C(C1)OC(N)=C(C#N)C2c1ccc(OC(=O)N2CCOCC2)cc1 (stereo unspecified)	none
Cc1cc(C)nc(NS(=O)(=O)c2ccc(CC(C)C)cc2)c1	none
CCCN1C(=O)/C(=C/c2c(NCCCOCC)nc3c(C)cccn3c2=O)SC1=S	none (no result: Bcl-xL primary, GLD-1 RNA inh, MCL1 BIM primary, MEX-5 binding)
COc1ccc(N2C(=O)[C@H]3[C@@H](C2=O)C2c4ccccc4C=NN2[C@H]3C(=O)C(C)(C)C)cc1 (stereo partly specified)	none
CC(=O)Nc1cncc(-c2ccccc2F)n1	none (no result: Bcl-xL primary, EBV gp42 inh, GLD-1 RNA inh, MCL1 BIM primary, MEX-5 binding)
O=C(c1ccc(Br)o1)N1CCN(C23CC4CC(CC(C4)C2)C3)CC1	E coli Lon inh 29 (no result: EBV gp42 inh) | E coli Lon conf inactive
Cc1ccc(S(=O)(=O)N(CC(=O)NCC2CCCO2)Cc2ccc(F)cc2)cc1 (stereo unspecified)	none (no result: EBV gp42 inh)
CCOC(=O)c1ccc(NCCc2ccc(OC)c(OC)c2)c(N)c1	none (no result: EBV gp42 inh)

Compound activity as filed in PubChem BioAssay.
